Compound activity (PubChem)
FLuc counter = qHTS profiling assay for firefly luciferase inhibitor/activator using purifed enzyme and Km concentrations of substrates (counterscreen for miR-21 project). 360,000 compounds, 6.9% hits. AID 588342, 2011. Potency, µM (doses to about 57.5 µM), hits mostly inhibitors. Luciferin 4-monooxygenase (Photinus pyralis), P08659. purified FLuc, Km substrates, luminescence inhibition; also: nearly all actives have a fitted effect of over 55% in size
Target sequence (P08659 whole entry, looked up): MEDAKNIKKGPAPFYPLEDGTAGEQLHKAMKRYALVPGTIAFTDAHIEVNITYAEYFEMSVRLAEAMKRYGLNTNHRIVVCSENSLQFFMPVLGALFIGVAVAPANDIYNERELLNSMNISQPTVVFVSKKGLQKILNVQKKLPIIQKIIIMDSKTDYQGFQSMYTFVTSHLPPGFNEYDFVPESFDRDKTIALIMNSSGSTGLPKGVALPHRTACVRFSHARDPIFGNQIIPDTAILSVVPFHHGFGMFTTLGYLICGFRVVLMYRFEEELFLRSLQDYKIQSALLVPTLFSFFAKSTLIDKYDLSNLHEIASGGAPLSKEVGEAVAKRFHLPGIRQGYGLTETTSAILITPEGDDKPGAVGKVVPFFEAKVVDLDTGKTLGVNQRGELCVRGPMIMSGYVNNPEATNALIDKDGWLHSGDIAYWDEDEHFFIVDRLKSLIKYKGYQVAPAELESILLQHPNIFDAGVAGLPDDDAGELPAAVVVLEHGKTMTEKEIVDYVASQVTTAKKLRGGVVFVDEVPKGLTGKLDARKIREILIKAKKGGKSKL
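Purified P. pyralis luciferase, 10 nM final, with Km-level 10 uM D-luciferin and 10 uM ATP in 50 mM Tris acetate pH 7.5, 10 mM Mg acetate, 0.01% Tween-20, 0.05% BSA; 6-point qHTS titration about 60 µM downward; luminescence read.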
Rab9 promoter act = qHTS Assay for Rab9 Promoter Activators; Potency, µM (titrated, usually from 9.22 µM), most hits filed as activators; Huh7 Rab9 promoter-luciferase reporter, luminescence, 24 h; 320,000 compounds, 2.8% hits; AID 485297, 2010; also: nearly all actives have a fitted effect of over 60% in size
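Luciferase signal after 10 min detection reagent at ambient indicates Rab9 promoter upregulation; stably transfected Huh7 cells were treated 24 h with compound in DMSO at 37 °C, 5% CO2.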
NPC1 promoter act = qHTS Assay for NPC1 Promoter Activators; 320,000 compounds, 2.4% hits; Potency, µM (doses to about 9.22 µM), most hits filed as activators; Huh7 NPC1 promoter luciferase reporter, 24 h; AID 485313, 2010; also: nearly all actives have a fitted effect of over 60% in size
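Luciferase expression driven by the NPC1 promoter was measured in stably transfected Huh7 cells after a 24 h compound incubation, using a luciferase reagent and a luminescence read.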
SMN2 splice enh = qHTS Assay for Enhancers of SMN2 Splice Variant Expression; Potency, µM (highest dose often 46.1 µM), hits mostly activators; HEK293 SMN2-luciferase splicing reporter, luminescence, 30-36 h; AID 1458, 2008; 210,000 compounds, 2.8% hits; also: nearly all actives have a fitted effect of over 55% in size
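HEK293 cells carry an SMN2 […]–luciferase reporter in which exon 7 inclusion puts luciferase in frame. Cells were plated 10-12 h before compound addition, then incubated 30-36 h at 37C. ONE-Glo luminescence was read; sodium butyrate at 4.5 mM final served as control.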
ELG1 genotoxic = qHTS screen for small molecules that induce genotoxicity in human embryonic kidney (HEK293T) cells expressing luciferase-tagged ELG1; HEK293T ELG1-luciferase reporter, luminescence, 16 h; Potency, µM (top dose mostly 46 µM), actives largely listed as activators; 330,000 compounds, 1.3% hits; AID 504466, 2011; also: nearly all actives have a fitted effect of over 60% in size
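DMSO vehicle served as control against compound-treated ELG1-luciferase HEK293T cells; exposure lasted 16 hr at 37 °C and 5% CO2, followed by ONE-Glo luminescence detection after 30 min.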
Of the large screens only hits and unclear results are named; the others gave an inactive call. A selection: hits, their analogues and other compounds. The true share with any hit is near 7.5%. Calls follow the shape of the dose curve; as a rule, active = well fitted curve in the direction sought with a large enough effect; inconclusive = small, poorly fitted or top-dose-only effect, or another doubt; inactive = no such curve, though single readings can be large; an effect the other way counts as inactive or inconclusive.

CCC(C)c1ccc(NC(=O)Nc2cnccn2)cc1 (stereo not given)	FLuc counter 6.7µM, Rab9 promoter act inconclusive, ELG1 genotoxic inconclusive (no result: SMN2 splice enh)
Cc1cccc(-c2nc(C#N)c(NCC3CCCO3)o2)c1 (stereo not given)	FLuc counter 12µM, Rab9 promoter act 2.5µM, NPC1 promoter act 2.8µM, ELG1 genotoxic inconclusive (no result: SMN2 splice enh)
NC(=O)C1CCN(c2nc(-c3ccc(N4CCCCC4)nc3)cs2)CC1	FLuc counter 4.78µM (no result: Rab9 promoter act, NPC1 promoter act, SMN2 splice enh, ELG1 genotoxic)
CCCc1nn2c(=O)cc(O)nc2s1	none
COc1ccccc1C(=O)COC(=O)CNS(=O)(=O)c1ccc(C)cc1	none
O=C(Nc1cccc(-c2cnc3ccccc3n2)c1)c1ccc(Cl)cc1	none
CC(C)C(NC(=O)c1ccc(C(C)(C)C)cc1)C(=O)OCC(=O)NC(=O)Cc1ccccc1 (stereo not given)	FLuc counter 21µM
O=C(OCC(=O)N1CCN(C(=O)c2ccco2)CC1)c1cccc(S(=O)(=O)N2CCc3ccccc32)c1	none
Cc1cc(N2CCOCC2)ccc1/C=C\[N+](=O)[O-]	FLuc counter 23.9µM, SMN2 splice enh inconclusive
O=C(OCC(=O)N1CCOCC1)c1ccccc1O	FLuc counter 24µM, Rab9 promoter act 4µM, NPC1 promoter act inconclusive, ELG1 genotoxic inconclusive (no result: SMN2 splice enh)
CC(C)C(=O)N1CCN(c2ccc(NC(=O)c3ccc4c(c3)OCCO4)cc2Cl)CC1	FLuc counter 4.3µM
C/C(=N\OCC(=O)Nc1ccc2c(c1)OCCO2)c1ccc2c(c1)OCCO2	FLuc counter 19µM (no result: SMN2 splice enh)
CCOC(=O)C(C(=O)OCC)N(C#N)c1nc(SC)nc(N(C)C)n1	none
Cn1c(=O)n(C)c2cc(NS(=O)(=O)c3ccc(Br)cc3)c(NCc3ccccc3)cc21	FLuc counter inconclusive, SMN2 splice enh 7.1µM (no result: Rab9 promoter act, NPC1 promoter act, ELG1 genotoxic)
O=C(Cc1ccc(F)cc1)Nc1cccc(-c2ccc3nncn3n2)c1	none
Cc1ccc(Nc2cc(C)nc(-c3ccccc3)n2)cc1	FLuc counter 21.3µM, Rab9 promoter act inconclusive, NPC1 promoter act inconclusive, ELG1 genotoxic inconclusive (no result: SMN2 splice enh)
COc1cc(/C=N/NC(=O)/C(=C\c2ccc3c(c2)OCO3)NC(=O)c2ccccc2)ccc1O	FLuc counter inconclusive
COc1ccccc1NC(=O)C1=C(C)Nc2nc(SCc3cccc(F)c3)nn2C1c1ccc(C(=O)O)cc1 (stereo not given)	FLuc counter inconclusive (no result: ELG1 genotoxic)
O=c1[nH][nH]c(C(F)(F)F)c1C=Nc1ccccc1Cl	FLuc counter inconclusive
COc1ccccc1N1CCN(C(=O)c2ccc3[nH]c(C)c(C)c3c2)CC1	ELG1 genotoxic inconclusive (no result: SMN2 splice enh)
O=C1c2cccc3cccc(c23)C(=O)N1Cc1ccco1	none
CCN1C(C(=O)c2ccccc2)=C(OC(=O)COc2ccc(C)cc2)c2ccccc2S1(=O)=O	none (no result: Rab9 promoter act, NPC1 promoter act, ELG1 genotoxic)
C[C@H](CO)N1C[C@H](C)[C@@H](CN(C)S(=O)(=O)c2cn(C)cn2)Oc2c(NS(=O)(=O)c3cn(C)cn3)cccc2C1=O	none (no result: FLuc counter, Rab9 promoter act, NPC1 promoter act, SMN2 splice enh)
CCOC(=O)C(C(C)C)C(N)Cc1ccc(F)cc1 (stereo not given)	none
CCc1ccc(CNc2ccc3c(c2)ncn3C)cc1	FLuc counter 9.5µM, Rab9 promoter act 2.8µM, NPC1 promoter act 2.2µM, SMN2 splice enh 11µM, ELG1 genotoxic inconclusive
COc1ccccc1C(=O)CC(=O)c1ccccc1	FLuc counter 13.5µM, NPC1 promoter act inconclusive, ELG1 genotoxic inconclusive (no result: SMN2 splice enh)
CC(=O)NC(CSC(CC(=O)c1ccco1)c1ccc(C)cc1)C(=O)O (stereo not given)	FLuc counter 4.26µM, Rab9 promoter act inconclusive, ELG1 genotoxic inconclusive
CC(=O)N1N=C(c2ccc(Cl)cc2)OC1c1ccc(C(C)C)cc1 (stereo not given)	FLuc counter 12µM, ELG1 genotoxic inconclusive
COc1ccc(-c2ccc3c(N)c(C(=O)NCc4ccc(Cl)cc4)sc3n2)cc1	SMN2 splice enh 11µM (no result: Rab9 promoter act, NPC1 promoter act, ELG1 genotoxic)
Cc1ccc(Cn2cnc3nc4c(cc3c2=O)CC(C)CC4)cc1 (stereo not given)	FLuc counter 12µM (no result: Rab9 promoter act, NPC1 promoter act, SMN2 splice enh, ELG1 genotoxic)
